Screens: PubChem, Center for Chemical Genomics, University of Michigan
The entries come from a sample that favours hits as a whole.
Dicer processing: blocks human Dicer maturation of pre-miR-21. cat-ELCCA pre-miR-21 Dicer processing, chemiluminescence; active compounds read high. z-score at 25 µM. 47,000 tested, 6% active. AID 1347074; in the data active means z-score above about 3, passing the limit was not always enough;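 further: plate controls were vehicle for no effect and no enzyme for full effect; higher signal means more uncleaved substrate so more Dicer inhibition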
Active calls of the source: *.

SMILES	Dicer processing
Cc1ccc2nc(C(F)(F)F)n(-c3ccc(Cl)cc3)c(=O)c2c1	1.8
CCOc1ccc(Br)cc1/C=C(\C)[N+](=O)[O-]	-1
Cc1ccc(NC2=NCCS2)cc1Cl	-1.1
CC12CCC3(C=C1CCC1C2CCC2(C)C(O)CCC12)OCCO3 (stereo unspecified)	0.81
O=c1c2ccccc2nc(/C=C/c2ccc([N+](=O)[O-])o2)n1-c1ccc(Br)cc1	2.3
c1cc2c(cc1CCNCc1ccc3c(c1)OCO3)OCO2	2.5
CC12CCC3(C[C@@H]1CCC1C2CCC2(C)C1CC[C@]2(C)O)OCCO3 (stereo partly specified)	0.6
CC12CC(C(=O)C(F)(F)F)=C(O)C=C1CCC1C2CCC2(C)C(O)CCC12 (stereo unspecified)	-2
O=C(NC(=S)Nc1cc(C(F)(F)F)cc(C(F)(F)F)c1)Oc1ccccc1	-1.1
NCCc1ccc(O)cc1	-1.2
C[C@]12CC[C@H](O)C[C@H]1CC[C@@H]1[C@@H]2C[C@@H](O)[C@]2(C)[C@@H](C3=CC(=O)OC3)CC[C@]12O	4.5*
c1ccc(CN2CCN(C3CCCCC3)CC2)cc1	3.1*
CCC1C(C#N)=C(N)Oc2c1c(=O)oc1ccccc21 (stereo unspecified)	-0.66
COc1ccc(OC(=O)N(C)C)c(CN(C)C)c1	1.1
O=C1CN=C(c2ccc(Cl)cc2)c2oc3ccccc3c2N1	0.52
O=C(COc1ccc(Cl)cc1)OCc1csc2c1C1CCN2CC1	1.2
Cc1nc2ccccc2c(=O)n1-c1ccccc1	-1.2
COc1ccc(OC)c(C(O)C(C)N)c1 (stereo unspecified)	0.13
CC(C)C1(C)N=C(c2ncccc2C(=O)O)NC1=O (stereo unspecified)	3.2*
O=[P@]1(N(CCCl)CCCl)NCCCO1	-0.61
O=C1C(c2ccccc2)C(=O)N(c2ccccc2)C(=O)N1c1ccccc1	-0.69
